# Assay results as given in PubChem BioAssay.
# Values without a mark were called inactive. Where a call stands in place of a potency, no number is given. For some assays here: Potency and affinity values are given separately. The source made the active and inactive calls. Unless noted, the rule behind the calls is not given here.
# Legend:
# [1] = antimalarial activity against Dd2 strain (AID 2302;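 active = growth inhibition above 50% at the single 2 µM test dose, taken to imply half-maximal potency below 2 µM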); conditions: P. falciparum Dd2 in RBCs, LDH growth readout, 72 h; at 2 µM; active compounds read high
# [2] = human hepatoma cell viability loss – ATP luminescence, cytotoxicity control for P. falciparum antimalarial project, primary screen (AID 2303;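 active = inhibition above 50%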); conditions: HepG2 viability, 24-48 h, at 10 µM, active compounds read high
# [3] = molecular target: L-lactate dehydrogenase (Plasmodium falciparum (isolate CDC / Honduras)) (UniProt Q27743); test: PfLDH activity inhibition – cell lysate, 3D7 strain, counter-screen for P. falciparum growth inhibition project (AID 2304); conditions: P. falciparum 3D7 crude extract, LDH APAD/NBT absorbance; at 2 µM; active compounds read high
# Chain of L-lactate dehydrogenase (Plasmodium falciparum (isolate CDC / Honduras)) (Q27743 whole entry, looked up): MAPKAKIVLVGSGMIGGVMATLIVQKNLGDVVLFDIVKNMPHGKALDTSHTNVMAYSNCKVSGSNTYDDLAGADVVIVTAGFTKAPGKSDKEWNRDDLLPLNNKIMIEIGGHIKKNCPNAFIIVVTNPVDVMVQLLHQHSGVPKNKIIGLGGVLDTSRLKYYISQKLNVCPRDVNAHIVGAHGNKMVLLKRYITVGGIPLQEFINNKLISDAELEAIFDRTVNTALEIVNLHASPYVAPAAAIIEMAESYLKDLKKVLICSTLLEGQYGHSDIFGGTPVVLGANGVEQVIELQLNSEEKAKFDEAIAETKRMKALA
# [4] = inhibition of 3D7 malaria parasite growth – strain 3D7 (AID 2306); conditions: P. falciparum 3D7 erythrocytic growth, LDH absorbance, 72 h; at 2 µM; active compounds read high
# [5] = molecular target: Calcium-dependent protein kinase 1 (Plasmodium falciparum (isolate 3D7)) (UniProt P62344); test: PfCDPK1 kinase inhibitors, biochemical, TCAMS library (AID 1159585; cut-off not given, nearly all actives have IC50 up to about 0.98 µM;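 note: inhibitors leave more ATP so luminescence rises with inhibition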); conditions: recombinant PfCDPK1, Kinase-Glo ATP depletion luminescence
# Chain of Calcium-dependent protein kinase 1 (Plasmodium falciparum (isolate 3D7)) (P62344 whole entry, looked up): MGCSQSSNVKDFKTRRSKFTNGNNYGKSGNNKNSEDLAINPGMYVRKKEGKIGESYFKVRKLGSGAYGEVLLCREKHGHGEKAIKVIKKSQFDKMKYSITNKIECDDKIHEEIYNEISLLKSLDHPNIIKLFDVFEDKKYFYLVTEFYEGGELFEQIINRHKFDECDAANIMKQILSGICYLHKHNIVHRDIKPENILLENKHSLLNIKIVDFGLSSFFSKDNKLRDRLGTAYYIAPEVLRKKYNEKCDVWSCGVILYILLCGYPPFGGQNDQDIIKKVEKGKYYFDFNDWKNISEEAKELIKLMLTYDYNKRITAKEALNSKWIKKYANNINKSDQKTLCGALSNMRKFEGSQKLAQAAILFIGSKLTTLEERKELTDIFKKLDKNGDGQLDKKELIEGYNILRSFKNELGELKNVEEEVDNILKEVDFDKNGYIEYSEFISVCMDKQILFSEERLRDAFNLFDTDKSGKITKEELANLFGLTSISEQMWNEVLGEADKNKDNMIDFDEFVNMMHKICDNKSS
# [6] = molecular target: Plasmodium falciparum protein kinase 6 (PK6, PF3D7_1337100) (UniProt Q8IDW1); test: PfPK6 kinase inhibitors, biochemical, TCAMS library (AID 1159586); conditions: recombinant PfPK6, Kinase-Glo ATP depletion luminescence
# Chain of Plasmodium falciparum protein kinase 6 (PK6, PF3D7_1337100) (Q8IDW1 1-305): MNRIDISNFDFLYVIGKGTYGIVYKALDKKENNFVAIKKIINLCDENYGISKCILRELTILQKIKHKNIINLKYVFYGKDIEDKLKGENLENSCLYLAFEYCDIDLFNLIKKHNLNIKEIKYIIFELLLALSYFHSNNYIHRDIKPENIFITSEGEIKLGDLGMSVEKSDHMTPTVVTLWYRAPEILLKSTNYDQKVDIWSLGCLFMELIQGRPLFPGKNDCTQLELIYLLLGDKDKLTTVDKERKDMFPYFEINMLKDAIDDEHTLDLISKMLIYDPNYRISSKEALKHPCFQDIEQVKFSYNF
# [7] = molecular target: Protein kinase 7 (PK7), Plasmodium falciparum 3D7 (PF3D7_0213400) (UniProt Q7YTF7); test: inhibition of Plasmodium PK7 catalytic activity – biochemical, TCAMS antimalarial set, Kinase-Glo luminescence (AID 1159587); conditions: recombinant PfPK7, Kinase-Glo ATP depletion luminescence
# Chain of Protein kinase 7 (PK7), Plasmodium falciparum 3D7 (PF3D7_0213400) (Q7YTF7 1-343): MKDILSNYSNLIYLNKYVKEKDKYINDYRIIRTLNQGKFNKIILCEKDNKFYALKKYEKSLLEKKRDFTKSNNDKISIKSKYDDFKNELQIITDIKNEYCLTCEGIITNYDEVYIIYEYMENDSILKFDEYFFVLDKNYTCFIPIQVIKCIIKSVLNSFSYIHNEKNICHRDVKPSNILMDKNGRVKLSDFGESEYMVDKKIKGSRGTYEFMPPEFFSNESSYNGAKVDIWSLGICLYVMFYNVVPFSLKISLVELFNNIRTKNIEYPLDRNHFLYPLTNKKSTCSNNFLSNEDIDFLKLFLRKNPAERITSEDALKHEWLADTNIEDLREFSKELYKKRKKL
# [8] = molecular target: Calcium-dependent protein kinase 4 (Plasmodium falciparum (isolate 3D7)) (UniProt Q8IBS5); test: PfCDPK4 kinase inhibitors, biochemical, TCAMS library (AID 1159588; cut-off not given, nearly all actives have IC50 up to about 0.91 µM); conditions: recombinant PfCDPK4, Kinase-Glo ATP depletion luminescence
# Chain of Calcium-dependent protein kinase 4 (Plasmodium falciparum (isolate 3D7)) (Q8IBS5 whole entry, looked up): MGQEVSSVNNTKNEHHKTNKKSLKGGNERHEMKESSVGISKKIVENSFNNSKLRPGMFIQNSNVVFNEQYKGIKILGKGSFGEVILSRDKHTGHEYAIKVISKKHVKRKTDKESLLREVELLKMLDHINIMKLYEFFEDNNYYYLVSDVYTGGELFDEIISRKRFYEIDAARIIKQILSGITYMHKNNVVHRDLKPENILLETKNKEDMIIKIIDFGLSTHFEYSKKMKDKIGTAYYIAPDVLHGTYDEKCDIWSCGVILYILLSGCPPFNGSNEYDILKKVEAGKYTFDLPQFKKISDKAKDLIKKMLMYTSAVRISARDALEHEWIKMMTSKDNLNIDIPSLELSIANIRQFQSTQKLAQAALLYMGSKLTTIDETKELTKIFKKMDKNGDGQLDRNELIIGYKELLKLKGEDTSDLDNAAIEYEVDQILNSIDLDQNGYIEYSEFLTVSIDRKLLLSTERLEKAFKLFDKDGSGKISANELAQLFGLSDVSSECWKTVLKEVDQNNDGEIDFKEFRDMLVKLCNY
SMILES,growth inhibition [1],inhibition [2],inhibition [3] [%],growth inhibition [4],outcome [5],outcome [6],outcome [7],outcome [8]
CS(=O)(=O)c1ccc(CNCc2cccc(-c3cccc(-c4nc5ccc(C(F)(F)F)cc5[nH]4)c3)c2)cc1,96% (active),5%,2,103% (active),inactive,inactive,inactive,inactive
Cc1ccc(CN=C(N)NC(=O)c2nc(Cl)c(NCc3ccc(Cl)cc3)nc2N)c(C)c1,100% (active),28%,-5,101% (active),inactive,inactive,inactive,inactive
C#CCOc1ccccc1CN1CCC(N2CCc3cc(NC(=O)c4cc(C)on4)ccc32)C1 (stereo not given),94% (active),16%,-2,95% (active),inactive,inactive,inactive,inactive
CCOc1ccc(-n2nc3c(Cl)nnc(-c4ccccc4)c3c2-c2ccccc2)cc1,99% (active),0%,9,96% (active),inactive,inactive,inactive,inactive
O=[N+]([O-])c1cccc(CNCC2CCN(Cc3ccc(-c4ccccc4)cc3)CC2)c1,91% (active),28%,6,101% (active),inactive,inactive,inactive,inactive
NCC1CCCN1Cc1cccc(-c2ccc(-c3nc4ccccc4[nH]3)s2)c1 (stereo not given),66% (active),16%,3,99% (active),inactive,inactive,inactive,inactive
Cc1ccc(-c2cc3nc4c(c(NCCCn5ccnc5)n3n2)CCC4)cc1,21%,22%,-2,94% (active),inactive,inactive,inactive,inactive
CCCCN(CCCC)CCNC(=O)c1cccc(NC(=O)N2CCc3cc(SC)c(C(F)(F)F)cc32)c1,32%,15%,-1,96% (active),inactive,inactive,inactive,inactive
CS(=O)(=O)CCNCc1cc(-c2cc3ncnc(Nc4ccc(OCc5cccc(F)c5)c(Cl)c4)c3s2)cs1,48%,8%,-2,99% (active),inactive,inactive,inactive,inactive
Cn1cnc2c(Nc3ccncc3)nc(-c3ccc4ccccc4c3)nc21,66% (active),55% (active),7,96% (active),inactive,inactive,inactive,inactive
COc1ccc(CNc2ccnc3cc(OC)ccc23)cc1,74% (active),7%,-7,100% (active),inactive,inactive,inactive,inactive
CCNc1cc(C)nc(Nc2ccc(NC(=O)c3ccccc3Br)cc2)n1,56% (active),46%,-3,100% (active),inactive,inactive,inactive,inactive
CN1CCCC(CN2CCN(Cc3ccc(-c4cccc(-c5nc6ccc(F)cc6[nH]5)c4)cc3)CC2)C1 (stereo not given),99% (active),92% (active),-2,100% (active),inactive,inactive,inactive,inactive
Cc1cc(NC(=O)NCCN2CCC(NS(=O)(=O)c3ccc(Br)cc3)C2)c2ccccc2n1 (stereo not given),51% (active),9%,0,99% (active),inactive,inactive,inactive,inactive
O=C(/C=C/c1ccc(Cl)c(Cl)c1)NCCCCCN1CCC(NC(=O)Nc2ccc3c(c2)OCO3)CC1,5%,12%,6,103% (active),inactive,inactive,inactive,inactive
NCCCN(Cc1ccc(Cl)c(Cl)c1)C(=O)Nc1ccc(Cl)c(Cl)c1,41%,100% (active),-2,93% (active),inactive,inactive,inactive,inactive
Cc1sc2cc(Cl)cc(Cl)c2c1S(=O)(=O)Nc1ccc2nccc(N3CCNCC3)c2c1,99% (active),24%,-8,100% (active),inactive,inactive,inactive,inactive
Cc1cccc2[nH]c(-c3ccc(-c4ccc(CN5CCC(CCN6CCCCC6)CC5)cc4)cc3)nc12,100% (active),99% (active),6,100% (active),inactive,inactive,inactive,inactive
O=C(NCc1cccc(Cl)c1)c1ccc(CNC2CCN(Cc3ccccc3)CC2)cc1,50% (active),13%,5,100% (active),inactive,inactive,inactive,inactive
COC(=O)c1cccc(CNCc2ccc(-c3cccc(-c4nc5ccc(C(F)(F)F)cc5[nH]4)c3)cc2)c1,97% (active),5%,6,102% (active),inactive,inactive,inactive,inactive

SMILES,growth inhibition [1],inhibition [2],inhibition [3] [%],growth inhibition [4],outcome [5],outcome [6],outcome [7],outcome [8]
c1cc(-c2ccc(CNCc3ccc(-c4csnn4)cc3)cc2)cc(-c2nc3ccccc3[nH]2)c1,96% (active),60% (active),-7,100% (active),inactive,inactive,inactive,inactive
Cc1c(CN2CCC(N3CCC(C(=O)NC4CC4)CC3)CC2)[nH]c2c(Cl)cccc12,3%,22%,1,92% (active),inactive,inactive,inactive,inactive
CC1(C)N=C(N)N=C(N)N1OCc1cc(Cl)c(CON2C(N)=NC(N)=NC2(C)C)cc1Cl,77% (active),21%,3,94% (active),inactive,inactive,inactive,inactive
COC(=O)c1ccc(OCC(C)NCC(O)c2cccc(C(F)(F)F)c2)cc1 (stereo not given),81% (active),6%,-2,94% (active),inactive,inactive,inactive,inactive
O=C(N[C@@H](CC1CCCCC1)C(=O)NCc1cccc2ccccc12)c1ccc(O)c(-c2ccc(Cl)c(Cl)c2)c1,99% (active),-9%,2,97% (active),inactive,inactive,inactive,inactive
COc1ccc(-c2ccc(NC(=O)c3ccc(C#N)cc3)cc2)cc1CNC(C)C,38%,19%,-3,100% (active),inactive,inactive,inactive,inactive
CC[C@H]1CN(C/C=C/c2ccc(OC)cc2)CC[C@H]1CCCc1ccnc2ccc(O)cc12,72% (active),24%,1,99% (active),inactive,inactive,inactive,inactive
O=c1[nH]ccc2nc(N[C@@H]3CCNC3)nc(Nc3cccc(S(=O)(=O)N4CCOCC4)c3)c12,98% (active),0%,4,90% (active),inactive,inactive,inactive,inactive
Cc1ccc2c(=O)c3cc(C)ccc3[nH]c2c1,94% (active),10%,5,96% (active),inactive,inactive,inactive,inactive
Cc1ccc(C)c(CC(=O)N2CCC(n3c(C)nc4ccc(F)cc43)CC2)c1,99% (active),-2%,1,100% (active),inactive,inactive,inactive,inactive
Nc1nccc(-c2ccc3c(-c4cccc(F)c4)cnc(N)c3c2)n1,44%,41%,5,93% (active),inactive,inactive,inactive,inactive
Nc1nc(N)c2c(ccn2Cc2cc3c(cc2Cl)OCO3)n1,11%,67% (active),-3,98% (active),inactive,inactive,inactive,inactive
O=C(NC1CC1)c1ccc(N2CCC(Cc3ccccc3)CC2)nc1,92% (active),13%,5,95% (active),inactive,inactive,inactive,inactive
CC(C)(C)c1ccc(/C=C/C(=O)NCCCCCN2CCC(c3c[nH]c4ccccc34)CC2)cc1,12%,70% (active),8,91% (active),inactive,inactive,inactive,inactive
CN(C(=O)/C=C/c1c(Cl)cccc1Cl)C1CCN(CCCCCNC(=O)/C=C/c2ccc(Cl)c(Cl)c2)CC1,62% (active),78% (active),4,92% (active),inactive,inactive,inactive,inactive
CCCCOc1ccc(CNCCCCCCNCc2ccc(OCCCC)c3ccccc23)c2ccccc12,49%,100% (active),2,81% (active),inactive,inactive,inactive,inactive
Cc1nc(C)c(CC(=O)Nc2ccc(-c3cccc(-c4nc5ccc(C(F)(F)F)cc5[nH]4)c3)cc2)s1,4%,67% (active),1,86% (active),inactive,inactive,inactive,inactive
Cc1cccc2[nH]c(-c3ccc(-c4ccc(CN5CCN(c6ccncc6)CC5)cc4)s3)nc12,98% (active),85% (active),2,102% (active),inactive,inactive,inactive,inactive
c1ccc(-c2cc(NCCCCCCCCNc3cc(-c4ccccc4)nc4ccccc34)c3ccccc3n2)cc1,72% (active),36%,1,101% (active),inactive,inactive,inactive,inactive
Cc1cc(C)c2cc(CNCCCNc3nc4ccccc4[nH]3)[nH]c2c1,-2%,32%,3,102% (active),inactive,inactive,inactive,inactive
